Several values for one entry are separate records, joined by “and”; a condition that tells them apart may be missing. Equal entries are not always repeated. Inconclusive results are not listed. Where a call stands in place of a potency, no number is given. Values without a mark were called inactive. Activity calls are given as the source filed them. Calls follow the shape of the dose curve; as a rule, active = well fitted curve in the direction sought with a large enough effect; inconclusive = small, poorly fitted or top-dose-only effect, or another doubt; inactive = no such curve, though single readings can be large; an effect the other way counts as inactive or inconclusive.
Experiments:
[1] = Viability qHTS for spleen associated tyrosine kinase inhibitor (SYKi) naive MV4-11 cells (AID 1963823); also: nearly all actives have a fitted effect of over 40% in size
Method in brief: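 CellTiter-Glo luminescence, 10 min room-temperature incubation, gave viability. Cells: naive MV4-11 (500/well), treated 72 hr at 37 C, 5% CO2.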

[2] = Cellular viability qHTS for adrenocortical cancer (ACC) cell line SW-13 (AID 1963989); settings: SW-13 ACC cells viability, CellTiter-Glo, 48 h; activity (max response): stronger effect = lower value; also: nearly all actives have a fitted effect of over 65% in size;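 as to activity (max response): cells grown in serum-free medium with ITS supplement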
Method in brief: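 Viability was read as CellTiter-Glo luminescence after 48 h compound treatment (up to 46 uM final) of SW-13 cells grown serum-free; titration curves were fit with a four-parameter logistic model to give IC50 and efficacy.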

[3] = Cellular viability qHTS for adrenocortical cancer (ACC) cell line NCI-H295R (AID 1963990); also: nearly all actives have a fitted effect of over 60% in size
Method in brief: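 CellTiter-Glo ATP luminescence, read 48 h after compound addition, measured viability of NCI-H295R adrenocortical cells grown serum-free with ITS. Final concentrations spanned up to 46 uM. Data normalized to DMSO and doxorubicin, fitted for IC50 and maximal response.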
Potency is read from the fitted curve at half-maximal effect.

Structure (SMILES)	Potency [1]	activity (max response) [2]	Potency [3]	Potency [2]
COC(=O)CCCCC(CCSS/C(CCO)=C(\C)N(C=O)Cc1cnc(C)nc1N)SC(C)=O (stereo unspecified)	inactive	8.22%	inactive	–
CCOC(=O)Oc1ccc(CCNC(=O)[C@H](CCSC)NC(C)=O)cc1OC(=O)OCC	inactive	3.57%	inactive	–
Cc1cc(O[C@@H](CCC(F)(F)F)c2ccc(C(=O)NCCC(=O)O)cc2)cc(C)c1-c1ccc(C(C)(C)C)cc1	13.2 µM (active)	–	22.4 µM (active)	25.1 µM (active)
O=C1NC(=O)/C(=C\c2ccc(-c3ccc(F)cc3)o2)S1	14.8 µM (active)	3.49%	inactive	–
O=C1CCCc2c(O)cccc21	inactive	-6.15%	inactive	–
CSC[C@H]1CN(Cc2c[nH]c3c(N)ncnc23)C[C@@H]1O	inactive	-14.7%	inactive	–
CC(=O)OCC[N+](C)(C)C	inactive	10.9%	inactive	–
CCN(CC)CCCC[C@H](NC(=O)[C@H](CC(C)C)NC(=O)[C@H](C)NC(=O)[C@H](Cc1ccccc1)NC(=O)c1ccc(C(C)(C)C)cc1)C(=O)N[C@@H](CO)C(=O)OC	inactive	-29.2%	inactive	–
CCOC(=O)[C@H](CCc1ccccc1)N[C@@H](C)C(=O)N1Cc2cc(OC)c(OC)cc2C[C@H]1C(=O)O	inactive	2.85%	inactive	–
CCN(CC)C(=O)Cc1csc(NS(=O)(=O)c2cccc(Cl)c2C)n1	inactive	-19.2%	inactive	–
C/C=C/C[C@@H](C)C(=O)[C@H]1C(=O)N[C@@H](C(C)C)C(=O)N(C)CC(=O)N(C)[C@@H](CC(C)C)C(=O)N[C@@H](C(C)C)C(=O)N(C)[C@@H](CC(C)C)C(=O)N[C@@H](C)C(=O)N[C@H](C)C(=O)N(C)[C@@H](CC(C)C)C(=O)N(C)[C@@H](CC(C)C)C(=O)N(C)[C@@H](C(C)C)C(=O)N1C	6.45 µM (active)	4.11%	inactive	–
O=C1Cc2cc(Cl)ccc2N1	inactive	11.1%	inactive	–
CC(=O)OCC(=O)[C@@]1(O)CC[C@H]2[C@@H]3CCC4=CC(=O)C=C[C@]4(C)[C@H]3[C@@H](O)C[C@@]21C	inactive	1.48% and -12.4%	inactive	–
COC(=O)c1cc(S(N)(=O)=O)ccc1OC	inactive	6.75%	inactive	–
C[C@H]1CNC(=O)c2cnn3ccc(nc23)N[C@H](C)c2cc(F)ccc2O1	0.525 µM (active)	–	8.91 µM (active)	8.91 µM (active)
c1ccc(-c2ccc(CNc3nc(-c4ccccn4)nnc3-c3ccccc3)cc2)cc1	0.92 µM (active)	–	17.8 µM (active)	11.2 µM (active)
COc1cc2c(cc1OCCCN1CCCC1)N=C(N)C21CCC1	inactive	-9.17%	inactive	–
CCO[C@@H]1OC(=O)C[C@@H]1NC(=O)[C@@H]1CCCN1C(=O)[C@@H](NC(=O)c1ccc(N)c(Cl)c1)C(C)(C)C	inactive	-11.3%	inactive	–
COC(=O)N(C)c1c(N)nc(-c2nn(Cc3ccccc3F)c3ncccc23)nc1N	inactive	-4.16%	inactive	–
CCN1CCCC(OC(=O)C(c2ccccc2)c2ccccc2)C1 (stereo unspecified)	inactive	-12.5%	inactive	–
O=[N+]([O-])c1ccc(-c2nc(-c3ccc(F)cc3)c(-c3ccncc3)[nH]2)cc1	14.8 µM (active) and 5.17 µM (active)	-1.63%	inactive	–
Cc1cccc(-c2[nH]c(CNc3ccccc3F)nc2-c2ccc3ncnn3c2)n1	13 µM (active)	-16.8%	inactive	–
O=C(O)CC(C(=O)O)n1c(O)c(C2=c3cc(Br)ccc3=NC2=O)sc1=S (stereo unspecified)	inactive	-4.1%	inactive	–
O=C1c2cccc(O)c2C(=O)c2c(O)cccc21	inactive	1.51%	inactive	–
COc1ccc(-c2cc(=S)ss2)cc1	inactive	-5.69%	inactive	–
CO[C@H]1O[C@@H]2O[C@@]3(C)CC[C@H]4[C@H](C)CC[C@@H]([C@H]1C)[C@@]24OO3	1.32 µM (active)	0.283%	inactive	–
Cc1ncc(CO)c(CO)c1O	3.76 µM (active)	1.35%	inactive	–

— PubChem BioAssay (NCATS)
